# Results taken from the supplement of paper PMC8975748.
# Counter-ions that a name gives are not always drawn. ± gives the standard deviation of the averaged measurements.
# Key:
# [1] = test system: Saccharomyces cerevisiae BY4741 SeMeCo community; experiment: mean cell size (pixel area) (pixels); higher = larger cells; details: 10 µM; 24 h; SM minimal medium
# How it was run: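 Mean cell pixel area per well was measured in a four-plasmid fluorescent community of Saccharomyces cerevisiae BY4741, where every plasmid complements one auxotrophy and carries a fluorescent marker. Cells from an overnight preculture at OD600 = 1.0 were diluted to OD600 = 0.3 and dispensed at 70 µl into 384-well plates acoustically predosed with drug to a final 10 µM in SM medium. Incubation lasted 24 h, followed by paraformaldehyde fixation, automated confocal imaging and analysis in Harmony. Reported figures are averaged over 3 replicates. Same SeMeCo high-content imaging drug screen: Selleck FDA-approved drugs at 10 µM, 24 h in SM medium, 384-well plates, 3 replicates.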
# [2] = test system: Saccharomyces cerevisiae BY4741 SeMeCo community; experiment: z-score of prototroph abundance vs DMSO median; higher = larger share of this subpopulation than in DMSO controls; details: 10 µM; 24 h; SM minimal medium; subpopulation (auxotrophy): Prototroph
# How it was run: (§1)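 Automated confocal microscopy of paraformaldehyde-fixed cells was used to follow a Saccharomyces cerevisiae BY4741 community carrying four plasmids, each restoring one auxotrophy and encoding a distinct fluorescent protein. The community was pre-grown overnight to OD600 1.0, diluted to 0.3, and added at 70 µl to 384-well plates acoustically predosed with library drugs (10 µM final) for 24 h of growth in minimal SM medium. Single-auxotroph fluorescent strains set thresholds and autofluorescence correction, and each subpopulation's abundance was scored as a z-score against the vehicle-well median.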
# [3] = test system: Saccharomyces cerevisiae BY4741 SeMeCo community; experiment: z-score of subpopulation abundance vs DMSO median, subpopulation auxotrophic for M; higher = larger share of this subpopulation than in DMSO controls; details: 10 µM; 24 h; SM minimal medium; subpopulation (auxotrophy): M
# How it was run: as §1
# [4] = test system: Saccharomyces cerevisiae BY4741 SeMeCo community; experiment: z-score of subpopulation abundance vs DMSO median, subpopulation auxotrophic for L; higher = larger share of this subpopulation than in DMSO controls; details: 10 µM; 24 h; SM minimal medium; subpopulation (auxotrophy): L
# How it was run: as §1
# [5] = test system: Saccharomyces cerevisiae BY4741 SeMeCo community; experiment: z-score of subpopulation abundance vs DMSO median, subpopulation auxotrophic for U; higher = larger share of this subpopulation than in DMSO controls; details: 10 µM; 24 h; SM minimal medium; subpopulation (auxotrophy): U
# How it was run: as §1
# [6] = test system: Saccharomyces cerevisiae BY4741 SeMeCo community; experiment: z-score of subpopulation abundance vs DMSO median, subpopulation auxotrophic for H; higher = larger share of this subpopulation than in DMSO controls; details: 10 µM; 24 h; SM minimal medium; subpopulation (auxotrophy): H
# How it was run: as §1
# [7] = test system: Saccharomyces cerevisiae BY4741 SeMeCo community; experiment: z-score of subpopulation abundance vs DMSO median, subpopulation auxotrophic for LU; higher = larger share of this subpopulation than in DMSO controls; details: 10 µM; 24 h; SM minimal medium; subpopulation (auxotrophy): LU
# How it was run: as §1
# [8] = test system: Saccharomyces cerevisiae BY4741 SeMeCo community; experiment: z-score of subpopulation abundance vs DMSO median, subpopulation auxotrophic for LM; higher = larger share of this subpopulation than in DMSO controls; details: 10 µM; 24 h; SM minimal medium; subpopulation (auxotrophy): LM
# How it was run: as §1
# [9] = test system: Saccharomyces cerevisiae BY4741 SeMeCo community; experiment: z-score of subpopulation abundance vs DMSO median, subpopulation auxotrophic for UM; higher = larger share of this subpopulation than in DMSO controls; details: 10 µM; 24 h; SM minimal medium; subpopulation (auxotrophy): UM
# How it was run: as §1
# [10] = test system: Saccharomyces cerevisiae BY4741 SeMeCo community; experiment: z-score of subpopulation abundance vs DMSO median, subpopulation auxotrophic for HL; higher = larger share of this subpopulation than in DMSO controls; details: 10 µM; 24 h; SM minimal medium; subpopulation (auxotrophy): HL
# How it was run: as §1
# [11] = test system: Saccharomyces cerevisiae BY4741 SeMeCo community; experiment: z-score of subpopulation abundance vs DMSO median, subpopulation auxotrophic for HLM; higher = larger share of this subpopulation than in DMSO controls; details: 10 µM; 24 h; SM minimal medium; subpopulation (auxotrophy): HLM
# How it was run: as §1
# [12] = test system: Saccharomyces cerevisiae BY4741 SeMeCo community; experiment: z-score of subpopulation abundance vs DMSO median, subpopulation auxotrophic for HUM; higher = larger share of this subpopulation than in DMSO controls; details: 10 µM; 24 h; SM minimal medium; subpopulation (auxotrophy): HUM
# How it was run: as §1
# [13] = test system: Saccharomyces cerevisiae BY4741 SeMeCo community; experiment: z-score of subpopulation abundance vs DMSO median, subpopulation auxotrophic for LUM; higher = larger share of this subpopulation than in DMSO controls; details: 10 µM; 24 h; SM minimal medium; subpopulation (auxotrophy): LUM
# How it was run: as §1
# [14] = test system: Saccharomyces cerevisiae BY4741 SeMeCo community; experiment: z-score of subpopulation abundance vs DMSO median, subpopulation auxotrophic for HM; higher = larger share of this subpopulation than in DMSO controls; details: 10 µM; 24 h; SM minimal medium; subpopulation (auxotrophy): HM
# How it was run: as §1
# [15] = test system: Saccharomyces cerevisiae BY4741 SeMeCo community; experiment: z-score of subpopulation abundance vs DMSO median, subpopulation auxotrophic for HU; higher = larger share of this subpopulation than in DMSO controls; details: 10 µM; 24 h; SM minimal medium; subpopulation (auxotrophy): HU
# How it was run: as §1
# [16] = test system: Saccharomyces cerevisiae BY4741 SeMeCo community; experiment: z-score of subpopulation abundance vs DMSO median, subpopulation auxotrophic for HLUM; higher = larger share of this subpopulation than in DMSO controls; details: 10 µM; 24 h; SM minimal medium; subpopulation (auxotrophy): HLUM
# How it was run: as §1
SMILES,mean cell size [1],z-score of prototroph abundance [2],z-score of subpopulation abundance [3],z-score of subpopulation abundance [4],z-score of subpopulation abundance [5],z-score of subpopulation abundance [6],z-score of subpopulation abundance [7],z-score of subpopulation abundance [8],z-score of subpopulation abundance [9],z-score of subpopulation abundance [10],z-score of subpopulation abundance [11],z-score of subpopulation abundance [12],z-score of subpopulation abundance [13],z-score of subpopulation abundance [14],z-score of subpopulation abundance [15],z-score of subpopulation abundance [16]
OC(CCN1CCCCC1)(c1ccccc1)C1CCCCC1 (configuration not stated) [Trihexyphenidyl hydrochloride],12.5 ± 0.24,-0.03,0.49,0.5,0.45,-0.13,1.04,-0.29,0.41,-0.03,0.68,-0.31,0.73,–,–,–
CCOC(=O)C1=C(COCCN)NC(C)=C(C(=O)OC)C1c1ccccc1Cl (configuration not stated) [Amlodipine],–,2.13,3.04,4.02,-7,3.95,-7.07,8.35,-8.26,–,9.49,-6.23,–,4.86,-7.36,-1.8
CCCNC(C)C(=O)Nc1ccccc1C (configuration not stated) [Prilocaine hydrochloride],12.28 ± 0.063,-0.24,-0.36,0.41,0.86,-0.67,1.11,–,0.54,0.03,-0.05,-0.27,0.73,-0.46,0.08,0.58
Cc1cccc(C#Cc2ccccc2)n1,–,0.53,-0.25,0.06,0.22,0.06,0.12,-0.31,-0.28,-0.06,-0.43,-0.32,-0.34,-0.61,-0.18,-0.82
CCCOc1ccc2[nH]c(NC(=O)OC)nc2c1 [Oxibendazole],12.26 ± 0.1,-1.22,0.43,0.1,0.5,0.1,1.03,–,1.39,0.7,0.16,1.12,0.95,0.95,0.92,0.11
Nc1ccc(S(=O)(=O)Nc2ncccn2)cc1 [Sodium sulfadiazine],12.42 ± 0.059,-0.25,0.4,0.56,–,-0.33,0.3,0.18,-0.13,0.08,-0.23,–,0.15,0.17,-0.58,–
C#C[C@]1(O)CC[C@H]2[C@@H]3CCC4=CCCC[C@@H]4[C@H]3C(=C)C[C@@]21CC [Desogestrel],12.3 ± 0.29,–,-0.11,-0.12,-0.38,0.78,0.22,-0.94,-1.41,0.58,-0.87,-0.05,–,-0.05,–,-0.48
CCN(CC)CCOc1ccc2c(c1)C(=O)c1cc(OCCN(CC)CC)ccc1-2 [Tilorone dihydrochloride],12.3 ± 0.13,0.72,-1.12,-0.72,0.24,0.18,-0.27,-0.86,-0.31,-0.65,0.21,-0.66,–,-1.02,0.05,–
CCN1CCN(C(=O)N[C@@H](C(=O)N[C@@H]2C(=O)N3[C@@H]2SC(C)(C)[C@@H]3C(=O)O)c2ccccc2)C(=O)C1=O [Piperacillin Sodium],12.6 ± 0.14,-0.12,0.21,1.08,-0.72,-0.01,-0.03,0.88,-0.96,0.54,0.59,0.48,0.86,1.21,–,-0.13
CC(C)Cc1ccc(C(C)C(=O)O)cc1 (configuration not stated) [Ibuprofen],13.04 ± 0.12,3.17,-0.51,-0.92,-1.82,-0.54,-2.51,-0.71,-3.84,-0.54,0.37,-3.22,-2.23,-1.2,-2.1,–
OCc1ccccc1O[C@@H]1O[C@H](CO)[C@@H](O)[C@H](O)[C@H]1O [Salicin],12.4 ± 0.14,–,-0.14,0.38,–,-0.5,-0.12,0.72,-0.29,-0.58,-0.5,–,0.42,-0.68,-0.9,-0.11
CCn1cc(C(=O)O)c(=O)c2ccc(C)nc21 [Nalidixic acid],11.87 ± 0.1,1.23,-1.04,1.23,-0.51,–,-0.49,–,-1.42,–,-0.21,-1.86,-0.71,–,-0.52,-0.59
CN(CCN1CCC(OC(=O)Nc2ccccc2-c2ccccc2)CC1)C(=O)c1ccc(CN2CCC(C(N)=O)CC2)cc1 [Revefenacin],–,-0.26,1.54,-0.42,0.17,–,0.12,0.16,0.92,-0.32,-0.49,–,0.17,0.49,-0.27,-0.7
O=C(O)CCC(=O)OC[C@@H](NC(=O)C(Cl)Cl)[C@H](O)c1ccc([N+](=O)[O-])cc1 [Chloramphenicol sodium succinate],–,-0.62,0.71,2.27,-0.91,0.42,0.45,–,-0.25,1.46,0.81,0.13,1.21,0.94,-1.04,–
